Reference: ChEMBL document CHEMBL3988442, “University of Dundee, Small-Polar-MMV Screening Library” (2021)

Assays:
[1] = biological target: T1, Aspartate--tRNA(Asp/Asn) ligase (Mycobacterium tuberculosis (strain ATCC 25618 / H37Rv)) (UniProt P9WFW3); assay: Assay for Asp RNA synthetase-1 from Mycobacterium tuberculosis; assay type: functional; parameters: scale not given: direction of the effect not stated beside the values; conditions: 30 µM; also: in the data most compounds retested in dose-response had high values
T1 sequence (whole entry): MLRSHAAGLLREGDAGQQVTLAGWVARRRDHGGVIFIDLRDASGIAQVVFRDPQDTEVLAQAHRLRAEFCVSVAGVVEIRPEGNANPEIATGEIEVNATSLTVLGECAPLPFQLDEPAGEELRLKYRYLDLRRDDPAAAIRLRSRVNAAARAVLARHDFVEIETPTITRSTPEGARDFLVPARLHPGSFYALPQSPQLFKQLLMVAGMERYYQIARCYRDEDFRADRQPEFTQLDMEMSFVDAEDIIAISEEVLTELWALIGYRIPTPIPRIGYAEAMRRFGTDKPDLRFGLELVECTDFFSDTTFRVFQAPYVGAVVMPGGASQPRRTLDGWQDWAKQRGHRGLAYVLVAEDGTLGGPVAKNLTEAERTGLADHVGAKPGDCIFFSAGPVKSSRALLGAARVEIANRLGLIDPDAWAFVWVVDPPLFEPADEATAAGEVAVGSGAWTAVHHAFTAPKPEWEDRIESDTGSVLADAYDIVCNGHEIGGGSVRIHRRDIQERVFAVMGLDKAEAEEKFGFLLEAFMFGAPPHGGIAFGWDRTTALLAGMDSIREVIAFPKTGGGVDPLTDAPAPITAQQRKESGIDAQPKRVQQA

[2] = biological target: Shiga toxin 2 (Escherichia coli O157:H7) (UniProt P09385+P09386); assay: E. coli 0.157:H7 Shiga Toxin SOP - stx2 screening assay; assay type: functional; parameters: scale not given: direction of the effect not stated beside the values; conditions: 30 µM

| SMILES | Percent Effect [1] [%] | Percent Effect [2] [%] |
| --- | --- | --- |
| CCCc1nc(N2CCN(CC)CC2)c2c(n1)c(C)nn2CC | 11.2 | -8.6 |
| Cc1c(C(=O)NC(C)C(C)C)nnn1-c1cccc2c1CCN(C)C2 (stereo not given) | 2.19 | 3.53 |
| CCc1nc(C2CCCN2CC(=O)Nc2sc(C)c(C)c2C)no1 (stereo not given) | 0.212 | 8.78 |
| Cc1nc(C)n(CC2CN(c3ncccn3)Cc3nccn3C2)n1 (stereo not given) | -0.127 | 11.6 |
| CNc1nc2c(s1)C(=O)CN(C(=O)NCc1ccccc1)C2 | 1.63 | -6.79 |
| CS(=O)(=O)N1CCOCC2(CN(Cc3ccco3)CCO2)C1 (stereo not given) | -7.59 | -18.6 |
| COC(=O)Cn1c(=O)nc2n1C(=O)N(c1ccc(Cl)cc1)C2 | 1.73 | -16.1 |
| Cc1nc(-c2cccc(C(=O)O)c2)cc(C2CCN(C(C)C)C2)n1 (stereo not given) | -4.63 | 4.12 |
| Cn1cc(C(=O)N[C@@H]2CN(Cc3cccs3)[C@@H]3CCCO[C@@H]32)cn1 | 1.75 | -2.87 |
| COc1cc(CN(C)C(=O)Nc2cc(C)on2)ccc1SC | 2.27 | -8.55 |
| CCn1cnnc1CNC(=O)c1cc(Cl)ccc1O | 3.77 | -19.6 |
| Cc1n[nH]c(=O)c2c(NC(=O)CN3CCC(O)CC3)oc(C)c12 | 1.28 | -66.6 |
| Cc1cnn(CC2CCCCN2Cc2noc(C3CC3)n2)c1 (stereo not given) | -2.57 | 26.8 |
| COc1ccc(OC)c(C2CCN(Cc3nc(C)n4ccccc34)C2)c1 (stereo not given) | -1.14 | 10.1 |
| CN(Cc1ccccn1)C1COC2(CCN(Cc3nccs3)CC2)C1 (stereo not given) | -4.31 | -5.28 |
| Cn1cc(N2CCC(NC(=O)c3c(F)cccc3F)C2=O)cn1 (stereo not given) | 0.409 | -11.8 |
| Cc1nn(C)c(N(C)C)c1CNC(C)COc1cccc(F)c1 (stereo not given) | -0.463 | -10.4 |
| CC(c1ccc(Cl)cc1)N1CCN(CCS(C)(=O)=O)CC1 (stereo not given) | -1.84 | 1.09 |
| Cc1cccc(CN2CCc3c(nc(N4CCC(C)CC4)[nH]c3=O)C2)n1 | -2.78 | 10.7 |
| CCc1ncc2c(n1)CN(C(=O)COC)C2 | 2.9 | -5.79 |
